{"source": "ChEMBL document CHEMBL3988442", "about": "“University of Dundee, Small-Polar-MMV Screening Library” (2021)", "note": "The campaign covered roughly 48,000 compounds. About 13,000 (27%) showed an effect of 50% or more. The list shows a part of the results."}
{"test_system": "Wolbachia pipientis", "experiment": "Anti-Wolbachia Cell-Based Screen", "assay_type": "functional", "design": "scale not given: in the data most compounds retested in dose-response had high values", "conditions": "5 µM", "units": {"Percent Effect": "%"}}
{"smiles": "CN(Cc1nc(COc2ccccc2)no1)CC1Cc2ccccc2O1", "note": "(stereo unspecified)", "Percent Effect": -1.217}
{"smiles": "COCCN(Cc1ccoc1)C(=O)c1ccccc1Cl", "Percent Effect": -4.504}
{"smiles": "CCN(C(=O)c1nc2c(s1)CCCN2C)C(C)C", "Percent Effect": 108.3}
{"smiles": "Cc1cc(-n2cccn2)ccc1CN1C[C@@H](CN(C)C)[C@@H](CO)C1", "Percent Effect": 14.35}
{"smiles": "Cc1noc(Cl)c1CCC(=O)N1CCc2sccc2C1", "Percent Effect": 4.589}
{"smiles": "COCc1ccccc1NC(=O)[C@@H]1CCCN1C(=O)c1ccco1", "Percent Effect": 6.983}
{"smiles": "COc1c(F)cccc1C(=O)N(C)Cc1nc(-c2ccccn2)no1", "Percent Effect": -5.196}
{"smiles": "COc1cc(C(C)NCc2c[nH]nc2C)ccc1OCCO", "note": "(stereo unspecified)", "Percent Effect": -5.579}
{"smiles": "CCCc1nnc(NCc2ccc(OC)c(C#N)c2)o1", "Percent Effect": -5.74}
{"smiles": "CCCc1noc(CN2CCCC2c2ccsc2)n1", "note": "(stereo unspecified)", "Percent Effect": 1.014}
{"smiles": "O=C(CN1CCCS1(=O)=O)Nc1ccc(OC2CCCC2)c(Cl)c1", "Percent Effect": -10.49}
{"smiles": "Cc1cc(Nc2ccc3c(c2)CC(=O)N3)nc(C2CC2)n1", "Percent Effect": -4.534}
{"smiles": "Cc1noc(C(C)C)c1C(=O)N1CCCN(Cc2cscn2)CC1", "Percent Effect": 0.5158}
{"smiles": "N#Cc1c(SCCN2CCCCC2)sc2c(O)cc(O)nc12", "Percent Effect": 98.27}
{"smiles": "Cc1cccc(CNCC2COC3(CCCCC3)O2)c1C", "note": "(stereo unspecified)", "Percent Effect": 5.002}
{"smiles": "FC(F)(F)Sc1ccccc1NCc1nc(C2CC2)no1", "Percent Effect": 0.6009}
{"smiles": "Cc1nc(NCCc2ccc(Cl)cc2)cc(C(=O)N2CCOCC2)n1", "Percent Effect": 8.895}
{"smiles": "CCN(CC)c1ncc(Cl)c(C(=O)NC2CCc3nccn3C2)n1", "note": "(stereo unspecified)", "Percent Effect": -2.888}
{"smiles": "COCCN(CC(F)F)c1cc(C(F)(F)F)nc2ncnn12", "Percent Effect": -7.811}
{"smiles": "Cc1cc(C(C)NC(=O)Cn2nc(C)c3ccccc3c2=O)c(C)o1", "note": "(stereo unspecified)", "Percent Effect": -1.65}
{"smiles": "CCC(CN1CCCC1)NC(=O)C1(c2cccc(F)c2)CC1.O=C(O)CC(O)(CC(=O)O)C(=O)O", "note": "(stereo unspecified)", "Percent Effect": 113.9}
{"smiles": "CC(=O)N1CCC2(CC1)C(=O)N(C)c1ccc(F)cc12", "Percent Effect": -20.1}
{"smiles": "CC(C)c1cc(NCc2csc(C(C)C)n2)nc(N)n1", "Percent Effect": -18.23}
{"smiles": "Cc1nc(CN2CCC(CNC(=O)C3(C)CCCC3)CC2)oc1C", "Percent Effect": -9.195}
{"smiles": "Nc1nc2nc(C3CCCN(C(=O)c4cncs4)C3)ccc2s1", "note": "(stereo unspecified)", "Percent Effect": 108.5}
{"smiles": "CN(C)c1ncccc1CNS(=O)(=O)c1ccccc1Cl", "Percent Effect": 109.5}
{"smiles": "CSCC(C)(O)CNc1cccc(F)c1C(C)=O", "note": "(stereo unspecified)", "Percent Effect": 5.644}
{"smiles": "Cn1ccnc1-c1ccc(NCCC2COc3ccccc3O2)nn1", "note": "(stereo unspecified)", "Percent Effect": 7.675}
{"smiles": "Cn1cc(CN2CC[C@@H]3[C@@H]2CCN3Cc2ccc3c(c2)OCO3)cn1.O=C(O)C(F)(F)F.O=C(O)C(F)(F)F", "Percent Effect": -8.648}
{"smiles": "O=C(NCc1ccco1)c1ccc(N2CCOCC2)cc1", "Percent Effect": -7.738}
{"smiles": "CCN1CCN(C(=O)NCc2cccc(-c3cnn(C)c3)c2)CC1", "Percent Effect": -0.06636}
{"smiles": "Cn1ccc(CNC(=O)N2CCC(C3(C)OCCO3)CC2)c1", "Percent Effect": 7.37}
{"smiles": "COCCN(C)C(=O)Nc1cc2c(cc1SC)OCCO2", "Percent Effect": -4.661}
{"smiles": "COCCc1noc(CN2CCCC2Cn2nc(C)cc2C)n1", "note": "(stereo unspecified)", "Percent Effect": 100.2}
{"smiles": "CC(CCSc1ccccc1)N1CCN(C(=O)c2cccs2)CC1", "note": "(stereo unspecified)", "Percent Effect": 0.564}
{"smiles": "Cc1cnn(CC2CCN(CC(O)c3ccccc3Cl)CC2)c1", "note": "(stereo unspecified)", "Percent Effect": -9.107}
{"smiles": "CNCc1cn(C2CCN(CCC(C)c3ccccc3)CC2)nn1", "note": "(stereo unspecified)", "Percent Effect": 95.9}
{"smiles": "CN1CCCC2(CCN(S(=O)(=O)c3c(Cl)nc4sccn34)C2)C1=O", "note": "(stereo unspecified)", "Percent Effect": -6.903}
{"smiles": "c1cc(-c2noc(C3CCC3)n2)cc(N2CCCCC2)n1", "Percent Effect": -13.71}
{"smiles": "CCN1CC2(CC1=O)CN(C(C)=O)CCN(S(C)(=O)=O)C2", "note": "(stereo unspecified)", "Percent Effect": -3.303}
{"smiles": "Cc1nn(Cc2ccc(C(=O)NCCCN3CCOCC3)o2)c(C)c1Cl", "Percent Effect": 123.2}
{"smiles": "CCn1c(CN2CCOC(Cn3cncn3)C2)nc2c(F)cccc21", "note": "(stereo unspecified)", "Percent Effect": -6.661}
{"smiles": "COC(C)(C)C(=O)N1Cc2cnc(C(C)(C)C)nc2C1", "Percent Effect": 5.24}
{"smiles": "COC(=O)c1cccc(NS(=O)(=O)c2cnc(NC(C)=O)s2)c1", "Percent Effect": 20.99}
{"smiles": "CC(C)c1nc(O)c2nnn(C[C@@H]3CCCN(Cc4cccs4)C3)c2n1", "Percent Effect": 127}
{"smiles": "CC[C@@H]1N(Cc2ccc(F)cc2)CCC[C@]12CCC(=O)N2CCOC.O=C(O)C(F)(F)F", "Percent Effect": 105}
{"smiles": "CC(C)c1nc(/C=C/c2cnn(-c3ccccc3)c2)ncc1C(=O)O", "Percent Effect": -2.711}
{"smiles": "Cc1occc1C(=O)N1CCC2(CCN(Cc3nccs3)CC2)C1", "Percent Effect": 13.46}
{"smiles": "CC(C)NS(=O)(=O)c1cc(C(=O)O)cc(-c2ccc3c(c2)OCCO3)c1", "Percent Effect": -21.29}
{"smiles": "CN1CCC(c2cccc(Cc3ccccc3)n2)CC1", "Percent Effect": 111.8}
{"smiles": "COCCOc1ccccc1C(=O)NCCN(C)C(C)C", "Percent Effect": 86.22}
